Experimental data from PubChem BioAssay (Tox21).
“And” between values parts separate entries of the source, which are not always exact repeats. Equal entries are not always repeated. Records with an inconclusive call do not appear. Where a structure was tested more than once in an assay, its records may differ in their call. The source made the active and inactive calls. Unless noted, calls follow the shape of the dose curve; as a rule, active = well fitted curve in the direction sought with a large enough effect in the repeat runs; inconclusive = weak or mixed curves; inactive = no such curve, though single readings can be large; an effect the other way counts as inactive or inconclusive.

What was measured:
[1] = Human pregnane X receptor (PXR) small molecule agonists, qHTS cell viability counter screen (AID 1346977); also: nearly all actives have a fitted effect of over 50% in size; also: potency is read from the fitted curve at half-maximal effect
Method in brief: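 Measures live-cell protease fluorescence (CellTiter-Fluor) in PXR-Luc HepG2 cells treated 24hr with compounds at 37C. Cells had 5hr to attach before pin transfer of DMSO solutions.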

[2] = Caspase-3/7 induction in HepG2 cells by small molecules, qHTS assay (AID 1346978); also: nearly all actives have a fitted effect of over 15% in size
Method in brief: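 Caspase-3/7 induction was measured by Caspase-Glo 3/7 luminescence (30 min, room temperature) after a 17 hr compound exposure of wild-type HepG2 cells seeded at 2,000 per well and pre-incubated 5 hr.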

[3] = Caspase-3/7 induction in CHO-K1 cells by small molecules, qHTS cell viability counter screen (AID 1346979); also: nearly all actives have a fitted effect of over 35% in size; also: potency is read from the fitted curve at half-maximal effect
Method in brief: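 In the same wells as the caspase read, viability of compound-treated wild-type CHO-K1 cells was assessed using CellTiter-Fluor, added after 16hr at 37C and measured by fluorescence following 1hr further incubation.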

[4] = Caspase-3/7 induction in CHO-K1 cells by small molecules, qHTS assay (AID 1346980); also: nearly all actives have a fitted effect of over 15% in size
Method in brief: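 Luminescent Caspase-Glo 3/7 read (30min, room temperature) quantified apoptosis induction. Cells were wild-type CHO-K1, treated with compound for 17hr at 37 C and 5% CO2.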

[5] = Caspase-3/7 induction in HepG2 cells by small molecules, qHTS cell viability counter screen (AID 1346981); also: nearly all actives have a fitted effect of over 30% in size; also: potency is read from the fitted curve at half-maximal effect; as to activity change, negative = cytotoxicity: series mostly up to about 92 µM
Method in brief: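 HepG2, WT, 2,000 cells/well; 5 hr pre-incubation 37 C/5% CO2; compound pin-transferred from DMSO; 16 hr exposure; CellTiter-Fluor, 1 hr; fluorescence read.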

[6] = molecular target: Nuclear receptor subfamily 1 group I member 2 (Homo sapiens) (UniProt O75469); test: Human pregnane X receptor (PXR) small molecule agonists, qHTS assay (AID 1346982); also: nearly all actives have a fitted effect of over 35% in size; also: potency is read from the fitted curve at half-maximal effect
Method in brief: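 Luciferase signal from ONE-Glo (30 min, room temperature) measured activation of hPXR-driven CYP3A4 reporter expression in PXR-Luc HepG2 cells treated with compounds for 24 hr at 37 C.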

[7] = molecular target: Acetylcholinesterase (Homo sapiens) (UniProt P22303); test: Acetylcholinesterase (AChE) small molecule antagonists: colormetric cell-based qHTS assay (AID 1347395; calls by dose curve; also: nearly all actives have a fitted effect of over 30% in size; also: potency is read from the fitted curve at half-maximal effect)
Method in brief: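 Endogenous AChE of human neuroblastoma SH-SY5Y cells was measured with an Ellman-type DTNB/acetylthiocholine mix. Compound pretreatment lasted 30 min at 37 C; substrate reaction ran 90 min at 37 C.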

[8] = molecular target: Acetylcholinesterase (Homo sapiens) (UniProt P22303); test: Acetylcholinesterase (AChE) small molecule antagonists: enzyme-based qHTS assay (AID 1347397; calls by dose curve; also: nearly all actives have a fitted effect of over 55% in size); conditions: Potency: AChE enzyme activity inhibition
Method in brief: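 rhAChE 50 mU/mL (dispensed) + cpd or DMSO, 30 min RT; add DTNB/acetylthiocholine cocktail, 10 min RT; colorimetric thiocholine readout. qHTS, 1536-well format.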

[9] = molecular target: Acetylcholinesterase (Homo sapiens) (UniProt P22303); test: Acetylcholinesterase (AChE) small molecule antagonists: fluorescence cell-based qHTS assay (AID 1347398; calls by dose curve; also: nearly all actives have a fitted effect of over 50% in size; also: potency is read from the fitted curve at half-maximal effect); conditions: Potency: AChE activity
Method in brief: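 Read-out is Thiolite Green fluorescence at Ex/Em = 490/520 nm, formed by reaction with thiocholine released when cellular AChE in SH-SY5Y cells hydrolyzes acetylthiocholine. Compounds were preincubated 30 min at 37 C before substrate.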

[10] = molecular target: Acetylcholinesterase (Homo sapiens) (UniProt P22303); test: Acetylcholinesterase (AChE) small molecule antagonists: enzyme-based qHTS assay with human liver microsomes (AID 1347399; calls by dose curve; also: nearly all actives have a fitted effect of over 60% in size); conditions: Potency: qHTS inhibition
Method in brief: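 Recombinant human AChE (50 mU/mL in the enzyme mix) and human liver microsomes (0.25 mg/mL final) were preincubated with compound and NADPH (0.25 mg/mL final) for 30 min at 37 C. Acetylthiocholine/DTNB was then added; thiocholine was read colorimetrically after 10 min at room temperature.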

[11] = molecular target: Cytochrome P450 2D6 (Homo sapiens) (UniProt P10635); test: Cytochrome P450 Family 2 Subfamily D Member 6 (CYP2D6) small molecule antagonists: luciferase reporter qHTS assay (AID 1671196); also: nearly all actives have a fitted effect of over 50% in size; also: potency is read from the fitted curve at half-maximal effect; as to activity change, negative = inhibition: series mostly up to about 120 µM
Method in brief: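 Read-out is luminescence from luciferin formed by CYP2D6 turnover of a proluciferin substrate, recorded as relative luminescence units. Reactions ran 1 h at room temperature after NADPH regeneration solution was added.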

[12] = molecular target: Cytochrome P450 2C19 (Homo sapiens) (UniProt P33261); test: Cytochrome P450 Family 2 Subfamily C Member 19 (CYP2C19) small molecule antagonists: luciferase reporter qHTS assay (AID 1671197); also: nearly all actives have a fitted effect of over 65% in size; also: potency is read from the fitted curve at half-maximal effect; as to activity change, negative = inhibition: series mostly up to about 120 µM
Method in brief: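 First, compounds are pinned into enzyme-substrate mix and held 10 min at room temperature. Second, NADPH regeneration solution is added and plates incubate 1 h at 37C. Third, detection reagent is added and luminescence read after 20 min.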

[13] = molecular target: Cytochrome P450 1A2 (Homo sapiens) (UniProt P05177); test: Cytochrome P450 Family 1 Subfamily A Member 2 (CYP1A2) small molecule antagonists: luciferase reporter qHTS assay (AID 1671199); also: nearly all actives have a fitted effect of over 50% in size; also: potency is read from the fitted curve at half-maximal effect; as to activity change, negative = inhibition: series mostly up to about 120 µM
Method in brief: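 P450-Glo CYP1A2, 1536-well qHTS: enzyme/proluciferin substrate + cpd (DMSO), 10 min RT; NADPH regen, 1 h RT; detection reagent, 20 min; luminescence, RLU.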

[14] = molecular target: Voltage-gated inwardly rectifying potassium channel KCNH2 (Homo sapiens) (UniProt Q12809); test: Human Ether-a-go-go-Related Gene (hERG) channel small molecule antagonists: fluorescence cell-based qHTS assay (AID 1671200)
Method in brief: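 Quantitative HTS in hERG-U2OS cells: thallium entry through the channel reports activity, read as continuous 480/540 nm fluorescence over 2 min after stimulus addition.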

[15] = molecular target: Cytochrome P450 3A4 (Homo sapiens) (UniProt P08684); test: Cytochrome P450 Family 3 Subfamily A Member 4 (CYP3A4) small molecule antagonists: luciferase reporter qHTS assay (AID 1671201); also: nearly all actives have a fitted effect of over 50% in size; also: potency is read from the fitted curve at half-maximal effect; as to activity change, negative = inhibition: series mostly up to about 120 µM
Method in brief: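 Inhibition of CYP3A4 is measured as loss of light: the enzyme converts a proluciferin substrate to luciferin, detected luminescently. Reaction ran 1 h at room temperature with NADPH regeneration after a 10 min compound preincubation.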

[16] = molecular target: Cytochrome P450 2C9 (Homo sapiens) (UniProt P11712); test: Cytochrome P450 Family 2 Subfamily C Member 9 (CYP2C9) small molecule antagonists: luciferase reporter qHTS assay (AID 1671198); also: nearly all actives have a fitted effect of over 50% in size; also: potency is read from the fitted curve at half-maximal effect; as to activity change, negative = inhibition: series mostly up to about 120 µM
Method in brief: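 Enzyme-substrate mix preincubated with compound 10 min at room temperature; reaction started with NADPH regeneration solution, 1 h 37C. Luminescent luciferin product read after 20 min detection reagent.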
% is scaled to controls: 0 for no effect and ±100 for the full control effect.

Chain of Acetylcholinesterase (Homo sapiens) (P22303 whole entry, looked up): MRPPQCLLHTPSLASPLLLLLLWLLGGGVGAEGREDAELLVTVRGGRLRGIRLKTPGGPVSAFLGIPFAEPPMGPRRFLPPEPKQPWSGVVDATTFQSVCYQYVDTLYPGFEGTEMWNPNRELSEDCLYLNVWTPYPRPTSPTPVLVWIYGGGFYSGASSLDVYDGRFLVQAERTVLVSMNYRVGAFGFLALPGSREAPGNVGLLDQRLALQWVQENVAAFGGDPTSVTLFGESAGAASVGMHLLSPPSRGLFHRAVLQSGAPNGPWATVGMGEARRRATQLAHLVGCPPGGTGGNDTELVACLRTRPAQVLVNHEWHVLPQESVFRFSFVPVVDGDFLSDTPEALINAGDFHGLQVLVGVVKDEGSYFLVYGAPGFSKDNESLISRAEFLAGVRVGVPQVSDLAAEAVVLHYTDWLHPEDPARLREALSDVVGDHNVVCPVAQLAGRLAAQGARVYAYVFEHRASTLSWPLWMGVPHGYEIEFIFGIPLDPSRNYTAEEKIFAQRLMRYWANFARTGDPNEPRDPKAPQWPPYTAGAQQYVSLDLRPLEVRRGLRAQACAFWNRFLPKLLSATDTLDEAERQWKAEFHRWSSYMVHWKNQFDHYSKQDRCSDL
Chain of Cytochrome P450 1A2 (Homo sapiens) (P05177 whole entry, looked up): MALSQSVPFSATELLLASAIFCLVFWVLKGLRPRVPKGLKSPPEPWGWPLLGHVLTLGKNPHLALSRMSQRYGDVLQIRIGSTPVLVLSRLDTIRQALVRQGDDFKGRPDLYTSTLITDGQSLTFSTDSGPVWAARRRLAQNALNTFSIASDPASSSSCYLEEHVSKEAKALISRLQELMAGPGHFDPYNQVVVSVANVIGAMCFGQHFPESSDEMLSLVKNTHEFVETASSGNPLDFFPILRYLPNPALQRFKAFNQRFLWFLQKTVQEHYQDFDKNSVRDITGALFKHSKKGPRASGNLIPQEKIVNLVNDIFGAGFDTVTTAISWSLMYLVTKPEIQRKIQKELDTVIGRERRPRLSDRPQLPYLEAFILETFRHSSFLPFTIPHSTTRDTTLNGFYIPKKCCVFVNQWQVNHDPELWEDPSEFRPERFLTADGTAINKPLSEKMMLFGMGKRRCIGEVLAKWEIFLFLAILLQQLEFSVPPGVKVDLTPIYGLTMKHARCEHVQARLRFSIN
Chain of Cytochrome P450 2C19 (Homo sapiens) (P33261 whole entry, looked up): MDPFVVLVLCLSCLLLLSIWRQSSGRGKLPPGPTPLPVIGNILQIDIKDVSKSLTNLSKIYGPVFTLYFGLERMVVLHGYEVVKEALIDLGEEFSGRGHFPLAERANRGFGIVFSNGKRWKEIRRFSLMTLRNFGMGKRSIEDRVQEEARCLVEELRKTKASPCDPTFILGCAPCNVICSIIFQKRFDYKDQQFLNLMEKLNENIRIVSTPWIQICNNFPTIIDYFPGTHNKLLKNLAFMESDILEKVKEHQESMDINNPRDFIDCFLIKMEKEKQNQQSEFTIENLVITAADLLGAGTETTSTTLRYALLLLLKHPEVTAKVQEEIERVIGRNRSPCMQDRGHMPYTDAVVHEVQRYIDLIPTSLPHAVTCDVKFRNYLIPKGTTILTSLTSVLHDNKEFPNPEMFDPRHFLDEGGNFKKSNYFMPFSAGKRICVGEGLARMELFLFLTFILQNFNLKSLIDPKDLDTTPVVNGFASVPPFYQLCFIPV
Chain of Cytochrome P450 2C9 (Homo sapiens) (P11712 whole entry, looked up): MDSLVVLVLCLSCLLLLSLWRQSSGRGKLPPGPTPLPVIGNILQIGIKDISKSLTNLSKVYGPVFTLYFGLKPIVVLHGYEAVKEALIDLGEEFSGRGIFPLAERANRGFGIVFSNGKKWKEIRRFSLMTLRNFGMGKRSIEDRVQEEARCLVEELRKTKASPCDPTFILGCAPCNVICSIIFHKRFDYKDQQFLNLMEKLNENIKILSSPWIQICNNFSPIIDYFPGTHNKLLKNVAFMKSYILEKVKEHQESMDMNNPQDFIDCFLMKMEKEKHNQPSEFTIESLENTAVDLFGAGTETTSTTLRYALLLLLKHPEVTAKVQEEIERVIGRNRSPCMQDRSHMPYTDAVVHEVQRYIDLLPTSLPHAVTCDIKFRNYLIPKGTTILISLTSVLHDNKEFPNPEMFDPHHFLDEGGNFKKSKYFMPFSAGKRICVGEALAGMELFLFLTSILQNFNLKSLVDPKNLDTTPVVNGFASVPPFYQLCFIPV
Chain of Voltage-gated inwardly rectifying potassium channel KCNH2 (Homo sapiens) (Q12809 whole entry, looked up): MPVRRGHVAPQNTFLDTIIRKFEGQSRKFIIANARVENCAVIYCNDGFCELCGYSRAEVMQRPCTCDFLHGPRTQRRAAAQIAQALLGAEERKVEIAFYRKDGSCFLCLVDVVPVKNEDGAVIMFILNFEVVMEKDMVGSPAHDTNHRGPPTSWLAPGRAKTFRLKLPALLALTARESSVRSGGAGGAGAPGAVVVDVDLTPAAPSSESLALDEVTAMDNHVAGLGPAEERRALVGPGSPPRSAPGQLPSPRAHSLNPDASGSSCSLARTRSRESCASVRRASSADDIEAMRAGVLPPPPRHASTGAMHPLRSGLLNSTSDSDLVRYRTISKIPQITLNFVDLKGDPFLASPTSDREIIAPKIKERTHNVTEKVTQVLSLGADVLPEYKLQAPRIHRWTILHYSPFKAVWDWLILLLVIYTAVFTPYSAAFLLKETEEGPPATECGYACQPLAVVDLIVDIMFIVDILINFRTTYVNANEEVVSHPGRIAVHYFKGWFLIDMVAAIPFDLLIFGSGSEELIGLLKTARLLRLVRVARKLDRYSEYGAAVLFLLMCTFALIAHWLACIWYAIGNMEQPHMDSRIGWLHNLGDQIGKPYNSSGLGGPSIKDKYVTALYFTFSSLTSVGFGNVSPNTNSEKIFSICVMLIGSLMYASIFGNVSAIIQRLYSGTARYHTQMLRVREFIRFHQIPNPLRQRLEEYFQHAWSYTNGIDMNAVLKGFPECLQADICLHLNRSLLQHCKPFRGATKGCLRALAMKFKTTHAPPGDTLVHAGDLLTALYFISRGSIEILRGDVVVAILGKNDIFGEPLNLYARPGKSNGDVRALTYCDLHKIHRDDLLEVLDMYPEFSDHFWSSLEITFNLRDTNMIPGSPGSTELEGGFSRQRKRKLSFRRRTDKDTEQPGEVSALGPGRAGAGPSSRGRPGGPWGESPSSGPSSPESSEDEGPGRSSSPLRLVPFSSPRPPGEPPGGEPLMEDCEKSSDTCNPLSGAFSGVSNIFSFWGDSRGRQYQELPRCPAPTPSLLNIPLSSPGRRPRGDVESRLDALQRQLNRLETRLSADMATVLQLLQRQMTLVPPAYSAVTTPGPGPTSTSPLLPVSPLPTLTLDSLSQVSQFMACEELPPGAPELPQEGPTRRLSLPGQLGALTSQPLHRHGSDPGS
Chain of Cytochrome P450 2D6 (Homo sapiens) (P10635 whole entry, looked up): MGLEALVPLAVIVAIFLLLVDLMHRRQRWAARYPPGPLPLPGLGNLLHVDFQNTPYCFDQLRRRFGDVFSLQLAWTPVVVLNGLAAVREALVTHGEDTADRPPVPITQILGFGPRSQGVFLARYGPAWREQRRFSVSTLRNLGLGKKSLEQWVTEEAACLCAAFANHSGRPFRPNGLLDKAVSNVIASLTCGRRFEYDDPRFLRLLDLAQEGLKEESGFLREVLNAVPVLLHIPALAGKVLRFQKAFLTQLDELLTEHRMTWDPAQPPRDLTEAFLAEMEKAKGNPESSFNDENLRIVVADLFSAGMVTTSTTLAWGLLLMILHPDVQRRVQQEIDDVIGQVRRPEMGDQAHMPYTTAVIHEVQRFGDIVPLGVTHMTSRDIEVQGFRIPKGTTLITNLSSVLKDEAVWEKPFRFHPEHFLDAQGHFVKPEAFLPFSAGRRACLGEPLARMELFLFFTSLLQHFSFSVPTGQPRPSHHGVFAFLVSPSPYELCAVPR
Chain of Nuclear receptor subfamily 1 group I member 2 (Homo sapiens) (O75469 whole entry, looked up): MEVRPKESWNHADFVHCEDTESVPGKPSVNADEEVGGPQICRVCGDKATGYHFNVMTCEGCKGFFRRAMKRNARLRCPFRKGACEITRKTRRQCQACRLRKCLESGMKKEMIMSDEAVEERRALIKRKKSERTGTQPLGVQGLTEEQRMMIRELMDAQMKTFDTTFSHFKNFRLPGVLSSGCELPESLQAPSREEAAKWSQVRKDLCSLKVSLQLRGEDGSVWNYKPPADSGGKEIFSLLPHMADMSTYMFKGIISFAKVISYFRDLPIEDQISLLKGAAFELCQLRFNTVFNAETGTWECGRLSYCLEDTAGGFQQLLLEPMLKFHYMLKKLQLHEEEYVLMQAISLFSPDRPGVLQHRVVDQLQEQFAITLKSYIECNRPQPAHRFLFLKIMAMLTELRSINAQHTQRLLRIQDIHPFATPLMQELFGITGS
Chain of Cytochrome P450 3A4 (Homo sapiens) (P08684 whole entry, looked up): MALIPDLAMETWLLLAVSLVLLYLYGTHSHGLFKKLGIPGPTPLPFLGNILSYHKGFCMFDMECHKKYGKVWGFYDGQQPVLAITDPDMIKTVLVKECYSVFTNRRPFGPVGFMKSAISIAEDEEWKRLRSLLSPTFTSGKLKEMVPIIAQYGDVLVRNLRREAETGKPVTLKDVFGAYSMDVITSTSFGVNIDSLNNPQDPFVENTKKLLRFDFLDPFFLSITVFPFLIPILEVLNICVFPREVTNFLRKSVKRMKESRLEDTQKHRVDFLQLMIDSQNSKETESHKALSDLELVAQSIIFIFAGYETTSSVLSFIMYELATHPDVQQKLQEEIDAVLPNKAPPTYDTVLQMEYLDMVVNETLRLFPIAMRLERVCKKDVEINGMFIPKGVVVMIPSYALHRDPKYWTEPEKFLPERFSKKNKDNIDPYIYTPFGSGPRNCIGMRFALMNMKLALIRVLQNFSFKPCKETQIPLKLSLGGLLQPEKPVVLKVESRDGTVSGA

CC(C)N(C(=O)CCl)c1ccccc1
active: Potency [1] 27.3 µM | Potency [3] 24.3 µM and 27.3 µM | Potency [5] 54.5 µM | Potency [7] 63.3 µM | Potency [9] 20 µM | Potency [12] 39.9 µM
48.6 µM (active) and inactive: Potency [6]
inactive: Potency [2] | Potency [4] | Potency [8] | Potency [10] | Potency [11] | Potency [13] | Potency [14] | Potency [15]

CCOC(=O)Cc1ccccc1
inactive: Potency [1] | Potency [2] | Potency [3] | Potency [4] | Potency [5] | Potency [6] | Potency [7] | Potency [8] | Potency [9] | Potency [10] | Potency [11] | Potency [12] | Potency [14]

COCCC#N
inactive: Potency [1] | Potency [2] | Potency [3] | Potency [4] | Potency [5] | Potency [6] | Potency [7] | Potency [8] | Potency [9] | Potency [10] | Potency [11] | Potency [12] | Potency [16] | Potency [13] | Potency [14] | Potency [15]

CC(Cc1ccc(OCC(=O)O)cc1)NCC(O)c1csc(C(F)(F)F)n1 (stereo not given)
active: Potency [13] 35.6 µM
inactive: Potency [1] | Potency [2] | Potency [3] | Potency [4] | Potency [5] | Potency [6] | Potency [7] | Potency [8] | Potency [9] | Potency [10] | Potency [12] | Potency [16] | Potency [14] | Potency [15]

C#CCO
inactive: Potency [1] | Potency [2] | Potency [3] | Potency [4] | Potency [5] | Potency [6] | Potency [7] | Potency [8] | Potency [9] | Potency [10] | Potency [11] | Potency [12] | Potency [16] | Potency [14]

NC1CCC(CC2CCC(N)CC2)CC1 (stereo not given)
active: Potency [11] 35 µM | Potency [15] 11.1 µM
inactive: Potency [1] | Potency [2] | Potency [3] | Potency [4] | Potency [5] | Potency [6] | Potency [7] | Potency [8] | Potency [9] | Potency [10] | Potency [12] | Potency [13] | Potency [14]

Clc1cc(Cl)c(-c2cc(Cl)c(Cl)cc2Cl)cc1Cl
inactive: Potency [1] | Potency [2] | Potency [3] | Potency [4] | Potency [5] | Potency [6] | Potency [7] | Potency [8] | Potency [9] | Potency [10] | Potency [11] | Potency [16] | Potency [14]

C=CCBr
inactive: Potency [1] | Potency [2] | Potency [3] | Potency [4] | Potency [5] | Potency [6] | Potency [7] | Potency [8] | Potency [9] | Potency [10] | Potency [16] | Potency [14]
active: Potency [11] 33.6 µM

COC(=O)N(OC)c1ccccc1COc1ccn(-c2ccc(Cl)cc2)n1
inactive: Potency [2] | Potency [4] | Potency [7] | Potency [8] | Potency [9] | Potency [10] | Potency [15]
active: Potency [1] 5.45 µM | Potency [3] 43.3 nM | Potency [5] 54.5 µM | Potency [6] 68.6 µM | Potency [11] 22.4 µM | Potency [12] 0.283 µM | Potency [16] 7.1 µM | Potency [13] 1.12 µM

O=[N+]([O-])c1ccc(Cl)c(Cl)c1Cl
inactive: Potency [1] | Potency [2] | Potency [3] | Potency [4] | Potency [5] | Potency [6] | Potency [7] | Potency [8] | Potency [9] | Potency [10] | Potency [11] | Potency [16] | Potency [14] | Potency [15]
active: Potency [12] 55.6 µM | Potency [13] 8.8 µM

CN/C(=N\[N+](=O)[O-])NCc1cnc(Cl)s1
inactive: Potency [1] | Potency [2] | Potency [3] | Potency [4] | Potency [5] | Potency [6] | Potency [7] | Potency [8] | Potency [9] | Potency [10] | Potency [11] | Potency [16] | Potency [13] | Potency [14]

O=P(Cl)(Cl)Cl
inactive: Potency [1] | Potency [2] | Potency [3] | Potency [4] | Potency [5] | Potency [6] | Potency [7] | Potency [8] | Potency [9] | Potency [10] | Potency [11] | Potency [16] | Potency [14] | Potency [15]
active: Potency [13] 23.9 µM

Clc1c(Cl)c(Cl)c(Cl)c(Cl)c1Cl
inactive: activity change, negative = cytotoxicity [1] 0.664% [at 8.39 µM] | caspase activation [2] -1.49% [at 8.39 µM] | activity change, negative = cytotoxicity [3] 0.636% [at 8.39 µM] | caspase-3/7 activation [4] 0.528% [at 8.39 µM] | activity change, negative = cytotoxicity [5] -1.11% [at 8.39 µM] | activation [6] -14.4% [at 8.39 µM] | activity, negative = inhibition [7] -1.38% [at 10.5 µM] | activity change, negative = inhibition [8] -1.5% [at 10.5 µM] | activity change, negative = inhibition [9] 3.1% [at 10.5 µM] | activity change, negative = inhibition [10] 0% [at 10.5 µM] | activity change, negative = inhibition [11] -7.24% [at 10.5 µM] | activity change, negative = inhibition [12] 17.2% [at 10.5 µM] | activity change, negative = inhibition [16] -2.13% [at 10.5 µM] | activity change, negative = inhibition [13] -10.9% [at 10.5 µM] | activity change, negative = inhibition [14] 10.1% [at 6.97 µM] | activity change, negative = inhibition [15] 4.21% [at 10.5 µM]

CCCCC(CC)COC(=O)OOC(C)(C)C (stereo not given)
inactive: Potency [1] | Potency [2] | Potency [3] | Potency [4] | Potency [5] | Potency [6] | Potency [7] | Potency [8] | Potency [9] | Potency [10] | Potency [11] | Potency [12] | Potency [16] | Potency [14] | Potency [15]
